Results filed as inconclusive are left out. Some compounds were tested as several samples or in several runs, with calls that do not always agree. Calls of active or inactive are those of the source. Unless noted, calls follow the shape of the dose curve; as a rule, active = well fitted curve in the direction sought with a large enough effect in the repeat runs; inconclusive = weak or mixed curves; inactive = no such curve, though single readings can be large; an effect the other way counts as inactive or inconclusive.

7 compounds from PubChem BioAssay (Tox21) can be followed below.

The nature of assay [1]: qHTS assay to identify small molecule antagonists of the estrogen receptor alpha (ER-alpha) signaling pathway using the BG1 cell line in the presence of 0.1 nM 17-beta-estradiol - cell viability counter screen (AID 1259241). Also: nearly all actives have a fitted effect of over 40% in size. In outline:
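VM7Luc4E2 cells (endogenous full-length ER-alpha, 4xERE-luciferase), cultured 5 days in charcoal-stripped serum, exposed to compounds with 0.1 nM 17beta-estradiol (final) for 22 hr at 37C. Viability read in same wells as live-cell protease fluorescence after 30 min.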
In general terms: In qHTS, concentration-response curves come from the screen itself.

The nature of assay [2]: qHTS assay to identify small molecule antagonists of the androgen receptor (AR) signaling pathway using the MDA cell line in the presence of 0.5 nM R1881 - cell viability counter screen (AID 1259242). Also: nearly all actives have a fitted effect of over 45% in size. An outline of the steps: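 Concentration-response screen of compounds for toxicity in MDA-kb2 reporter cells: 16 hr at 37C with 0.5 nM R1881, endpoint live-cell protease fluorescence measured in the reporter wells.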

Assay [3] in a line: qHTS assay to identify small molecule phospholipidosis (PLD) inducers (AID 1259344; active = well fitted curve in the direction sought with a large enough effect; an effect the other way counts as inactive or inconclusive). An outline of the steps: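 After 4 h attachment on collagen I, HepG2 cells were dosed with compound alongside LipidTOX Red, kept 24 h at 37 C, fixed, and imaged for lamellar phospholipid pits.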
Assay [4] can be described thus: qHTS assay to identify small molecule HDAC inhibitors - cell viability counter screen (AID 1259365). Also: series mostly up to about 92 µM; nearly all actives have a fitted effect of over 50% in size. In outline:
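Wild-type HCT-116 cells, 1,500/well, cultured overnight, then compound-treated 2 h at 37 C. Viability measured as ATP luminescence with CellTiter-Glo after 30 min at room temperature.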

Assay [5] is described as follows: qHTS assay to identify small molecule agonists of the sonic hedgehog signaling (Shh) pathway - cell viability counter screen (AID 1259366). Also: nearly all actives have a fitted effect of over 50% in size. In outline: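 NIH/3T3-derived Gli1-Luc reporter cells, 2,000 per well, received compound after 4 h and were treated about 23 h at 37C. Viability measured in the same wells by CellTiter-Fluor fluorescence after 1 h.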
Assay [6] in a line: qHTS assay to identify small molecule antagonists of the sonic hedgehog signaling (Shh) pathway - cell viability counter screen (AID 1259367). Also: nearly all actives have a fitted effect of over 55% in size. An outline of the steps:
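Conditioned medium drove Shh signaling in 3T3 Gli1-Luc cells exposed to compounds at 37C and 5% CO2. Viability was determined from CellTiter-Fluor fluorescence, with reagent incubated 1 hr after 23 hr of treatment.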

Assay [7] can be described thus: qHTS assay to identify small molecule agonists of the sonic hedgehog signaling (Shh) pathway (AID 1259368; calls by dose curve;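 also: NIH/3T3-derived 3T3Gli1-Luc cells carrying a stable Gli1-driven firefly luciferase reporter; series mostly up to about 92 µM; nearly all actives have a fitted effect of over 15% in size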). In outline: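 Hedgehog pathway agonism scored by increased firefly luciferase luminescence in 3T3Gli1-Luc cells treated 24 hr at 37 C; detection used a 30 min room-temperature reagent incubation.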
Assay [8] can be described thus: qHTS assay to identify small molecule antagonists of the sonic hedgehog signaling (Shh) pathway (AID 1259369; calls by dose curve; also: nearly all actives have a fitted effect of over 45% in size; also: potency is read from the fitted curve at half-maximal effect). An outline of the steps:
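NIH/3T3 stable Gli1-Luc clone, 2,000 cells/well, 4hr settle; cpd + conditioned medium 24hr; Luc reagent 30min RT; luminescence.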

For assay [9], the target named is Estrogen receptor beta (Homo sapiens) (UniProt Q92731). The assay can be described thus: qHTS assay to identify small molecule agonists of the estrogen receptor beta (ER-beta) signaling pathway (AID 1259377; active = well fitted activation curve with a large enough effect in the signal ratio in the repeat runs, not every such curve was filed as active; the % refers to the signal ratio; also: potency is read from the fitted curve at half-maximal effect). An outline of the steps: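 ER-beta-UAS-bla HEK293T cells in medium with 2% charcoal-stripped FBS were exposed to compounds for 16 h at 37C. Beta-lactamase reporter activity was read as fluorescence after 2 h with LiveBLAzer B/G FRET substrate at room temperature.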
Chain of Estrogen receptor beta (Homo sapiens) (Q92731 whole entry, looked up): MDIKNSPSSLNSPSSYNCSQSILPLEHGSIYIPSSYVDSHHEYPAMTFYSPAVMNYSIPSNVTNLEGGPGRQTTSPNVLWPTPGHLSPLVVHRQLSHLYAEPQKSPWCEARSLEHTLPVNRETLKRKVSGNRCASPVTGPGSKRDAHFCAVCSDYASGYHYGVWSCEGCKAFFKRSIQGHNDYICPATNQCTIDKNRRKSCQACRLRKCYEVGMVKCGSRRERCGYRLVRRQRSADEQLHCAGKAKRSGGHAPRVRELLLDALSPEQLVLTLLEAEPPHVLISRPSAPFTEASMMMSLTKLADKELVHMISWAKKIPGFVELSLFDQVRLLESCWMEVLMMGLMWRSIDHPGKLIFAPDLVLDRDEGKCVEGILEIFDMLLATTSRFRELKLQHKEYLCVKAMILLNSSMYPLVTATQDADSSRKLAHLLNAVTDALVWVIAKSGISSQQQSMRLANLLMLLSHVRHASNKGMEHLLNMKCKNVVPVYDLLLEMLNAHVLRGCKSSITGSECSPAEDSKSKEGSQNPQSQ

For assay [10] the target is unchanged. As to the kind of experiment: qHTS assay to identify small molecule antagonists of the estrogen receptor beta (ER-beta) signaling pathway (AID 1259378; active = well fitted inhibition curve with a large enough effect in the signal ratio in the repeat runs, not every such curve was filed as active; the % refers to the signal ratio). In outline: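 ER-beta-UAS-bla HEK293T (GripTite) cells in 2% charcoal-stripped FBS medium were preincubated 6 hr at 37C, dosed with compound, then stimulated with 1 nM E2 (final) for 16 hr; beta-lactamase reporter read by B/G FRET fluorescence after 2 hr substrate loading.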

A short description of assay [11]: qHTS assay to identify small molecule agonists of the androgen receptor (AR) signaling pathway in the presence of an antagonist - cell viability counter screen (AID 1259379).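 Also: MDA-kb2 human breast cancer cells carrying an MMTV luciferase reporter; series mostly up to about 92 µM; nearly all actives have a fitted effect of over 25% in size.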 In outline: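 MDA-kb2 viability measured by CellTiter-Fluor fluorescence in the same wells as the luciferase signal; nilutamide 3.0uM final; 15-point compound titration; 16 hr at 37C.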
Assay [12] is described as follows: qHTS assay to identify small molecule agonists of the estrogen receptor beta (ER-beta) signaling pathway - cell viability counter screen (AID 1259380). Also: nearly all actives have a fitted effect of over 30% in size. An outline of the steps: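 Measured: luminescence from CellTiter-Glo after 30 min at room temperature, added to wells already read for the LiveBLAzer FRET reporter (2 hr substrate); ER-beta-UAS-bla HEK293T cells had 16 hr compound treatment at 37C, 5% CO2.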

Assay [13] is described as follows: qHTS assay to identify small molecule antagonists of the estrogen receptor beta (ER-beta) signaling pathway - cell viability counter screen (AID 1259382). Also: series mostly up to about 92 µM; nearly all actives have a fitted effect of over 55% in size. An outline of the steps: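 Readout: luminescence, CellTiter-Glo, same wells as bla assay. System: ER-beta-UAS-bla GripTite HEK293T, 2% charcoal-stripped FBS. Exposure: compounds plus 1nM 17-beta-estradiol, 16 hr, 37C.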

Assay [14] can be described thus: qHTS assay to identify small molecule agonists or antagonists of the thyroid stimulating hormone receptor (TSHR) signaling pathway - wild type cell line counter screen (AID 1259384; calls by dose curve). An outline of the steps:
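Wild-type HEK293 cells were plated 18 h at 37 C/5% CO2, pin-dosed with compound plus Ro20-1724 medium, held 30 min at room temperature, then given cAMP-d2 and anti-cAMP-cryptate; fluorescence was read after 1 h. Fifteen concentrations, triplicate.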

In assay [15] the target is Thyrotropin receptor (Homo sapiens) (UniProt P16473). As to the kind of experiment: qHTS assay to identify small molecule antagonists of the thyroid stimulating hormone receptor (TSHR) signaling pathway (AID 1259385; calls by dose curve; also: nearly all actives have a fitted effect of over 20% in size). An outline of the steps:
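TSHR-HEK293 cells were plated and held 18 h at 37C/5% CO2, then given compound plus Ro20-1724 and stimulated with TSH at 1.5 ng/mL final. After 30 min at room temperature, cAMP was detected with cAMP-d2/anti-cAMP-cryptate (1 h) by fluorescence.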

Assay [16] can be described thus: qHTS assay to identify small molecule HDAC inhibitors (AID 1259364).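 Also: wild-type HCT-116 cells with endogenous class I/II HDAC activity; top concentration of the series differs between compounds; nearly all actives have a fitted effect of over 45% in size.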 An outline of the steps:
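Screening used wild-type human colon HCT-116 cells incubated overnight, dosed with compounds for 2 hours, and assayed with a homogeneous luminogenic HDAC I/II reagent for 30 minutes at room temperature.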

In assay [17] the target is Estrogen receptor (Homo sapiens) (UniProt P03372). As to the kind of experiment: qHTS assay to identify small molecule agonists of the estrogen receptor alpha (ER-alpha) signaling pathway in the presence of an antagonist (AID 1259383; calls by dose curve; also: top concentration of the series differs between compounds; nearly all actives have a fitted effect of over 15% in size). An outline of the steps: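 Quantitative HTS confirmation: compounds titrated at 15 concentrations onto estrogen-deprived VM7Luc4E2 cells carrying a four-ERE luciferase construct, with ICI-182,780 present at 10.0nM final. Signal is luminescence after 22hr exposure.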
Chain of Estrogen receptor (Homo sapiens) (P03372 whole entry, looked up): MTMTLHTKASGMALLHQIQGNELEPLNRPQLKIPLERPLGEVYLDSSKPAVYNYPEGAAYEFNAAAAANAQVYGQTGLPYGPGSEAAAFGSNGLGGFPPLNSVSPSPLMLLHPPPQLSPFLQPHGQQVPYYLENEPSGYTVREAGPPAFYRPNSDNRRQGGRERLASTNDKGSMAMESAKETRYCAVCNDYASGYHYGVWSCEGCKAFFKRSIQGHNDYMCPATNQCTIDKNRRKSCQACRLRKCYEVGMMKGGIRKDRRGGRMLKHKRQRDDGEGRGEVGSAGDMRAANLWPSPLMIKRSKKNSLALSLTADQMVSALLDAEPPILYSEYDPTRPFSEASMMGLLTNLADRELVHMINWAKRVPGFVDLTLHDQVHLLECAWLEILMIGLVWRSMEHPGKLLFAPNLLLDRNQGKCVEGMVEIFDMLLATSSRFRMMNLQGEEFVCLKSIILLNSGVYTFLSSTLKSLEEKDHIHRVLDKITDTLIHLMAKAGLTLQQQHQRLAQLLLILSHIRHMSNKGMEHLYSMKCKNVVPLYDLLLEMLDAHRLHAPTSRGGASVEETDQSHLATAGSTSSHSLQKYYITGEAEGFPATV

Chain of Thyrotropin receptor (Homo sapiens) (P16473 whole entry, looked up): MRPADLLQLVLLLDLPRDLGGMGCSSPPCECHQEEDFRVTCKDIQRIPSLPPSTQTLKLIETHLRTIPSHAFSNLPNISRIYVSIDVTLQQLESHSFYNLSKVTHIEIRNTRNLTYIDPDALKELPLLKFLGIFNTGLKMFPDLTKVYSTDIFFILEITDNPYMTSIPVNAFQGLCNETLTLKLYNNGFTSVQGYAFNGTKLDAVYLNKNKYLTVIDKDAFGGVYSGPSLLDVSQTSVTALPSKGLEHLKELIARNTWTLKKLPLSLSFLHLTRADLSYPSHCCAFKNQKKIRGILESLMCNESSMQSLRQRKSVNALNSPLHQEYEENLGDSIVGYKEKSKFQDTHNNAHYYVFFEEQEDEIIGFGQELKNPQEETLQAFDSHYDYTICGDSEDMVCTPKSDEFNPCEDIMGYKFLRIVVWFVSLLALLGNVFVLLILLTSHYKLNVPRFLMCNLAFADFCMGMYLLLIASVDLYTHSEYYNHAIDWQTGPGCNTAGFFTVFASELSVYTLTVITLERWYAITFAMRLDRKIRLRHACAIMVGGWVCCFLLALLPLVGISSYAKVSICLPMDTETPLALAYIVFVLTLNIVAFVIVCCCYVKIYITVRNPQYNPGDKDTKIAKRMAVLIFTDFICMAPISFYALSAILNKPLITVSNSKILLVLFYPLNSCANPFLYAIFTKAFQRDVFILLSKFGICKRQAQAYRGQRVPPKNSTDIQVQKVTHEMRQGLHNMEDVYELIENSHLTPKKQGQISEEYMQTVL

In the case of `COc1ccccc1N1CCNCC1`, the Potency entry in assay [1], in assay [2], in [4], in assay [5], in assay [6] and in assay [7] was “inactive” each time. Further, the Potency entry in assay [8], in assay [9], in [10], in [11], in [12] and in assay [13] was “inactive” in each case. Moreover, the Potency entry in [15] was “inactive”. The compound was called inactive in assay [3] and in assay [14].

As to `CC(C)CCON=O`, the Potency entry in [1], in [2], in assay [16], in [4], in [5] and in [6] was “inactive” throughout. Further, the Potency result in [7], in assay [8], in assay [9], in assay [10], in assay [11] and in [12] was “inactive” throughout. Also, the Potency entry in assay [13] and in assay [15] was “inactive” each time. Besides, the call in assay [3] and in assay [14] was inactive.

Consider `CN[C@@H](C)[C@H](O)c1ccccc1`, for which the Potency entry in [1], in assay [2], in [16], in [4], in [5] and in [6] was “inactive” in each case. In addition, the Potency entry in [7], in [8], in assay [9], in [10], in [11] and in assay [12] was “inactive” each time. Also, the Potency entry in [13], in assay [17] and in assay [15] was “inactive” throughout. Further, the outcome in assay [3] and in assay [14] was inactive.

For the compound `CC[N+]1(C)CCCC(OC(=O)C(O)(c2ccccc2)c2ccccc2)C1` (centres undefined), the Potency result in assay [1], in [2], in assay [16], in assay [4], in assay [5] and in assay [7] was “inactive” throughout. The Potency result in assay [8], in assay [11], in assay [12], in [13] and in assay [15] was “inactive” in each case. Besides, the call in [3] and in assay [14] was inactive.

On to `c1ccc2sc(SNC3CCCCC3)nc2c1`, for which the Potency entry in [1], in assay [2], in [16], in assay [4], in assay [5] and in [6] was “inactive” throughout. Moreover, the Potency result in assay [7], in [9], in assay [11], in assay [12], in assay [13] and in [17] was “inactive” each time. In addition, the Potency entry in [15] is “inactive”. Also, the compound was called inactive in [3] and in assay [14]. Moreover, in assay [8], the Potency was 61.1 µM (active).

Turning to `CCCC(C)(COC(N)=O)COC(=O)NC(C)C` (centres undefined), the Potency entry in [1], in assay [2], in [16], in assay [4], in assay [5] and in assay [7] was “inactive” each time. The Potency result in [8], in assay [12], in [13], in assay [17] and in [15] was “inactive” throughout. Further, the compound was classed as inactive in assay [3] and in assay [14].

As to `Clc1ccc(Cl)c(Cl)c1`, the Potency result in assay [1], in assay [2], in [16], in assay [4], in assay [5] and in assay [6] was “inactive” throughout. The Potency entry in assay [7], in assay [8], in assay [10], in assay [12], in [13] and in assay [15] was “inactive” in each case. Besides, the Potency in assay [9] was 59.5 µM (active) and inactive. Besides, the compound was classed as inactive in assay [14].
